# Data as given in the supplement of paper PMC10849652.
# About 7,900 targets were measured; listed, in parts, are those with a hit and a random draw of the rest. About 0.6% of all pairs of compound and target were hits. A number with no mark means an inactive call.
# Compound: C1=CC=C(C=C1)[C@H](COC2=CC3=C(C=C2)NC(=O)N3)NC(=O)C4=CC=CN(C4=O)CC5=CC(=C(C=C5)F)F
# Experiment: log2 fold change, soluble protein after heating vs DMSO (PISA); higher = thermal stabilisation; K562 cells, 10 uM, 30 min; active = over 0.2 and 3.5 SD of the protein, either way, in both replicates (recomputed)
# Procedure, shortened: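 K562 cells at 2×10^6 cells/mL were exposed to 10 μM compound for 30 min, then aliquots were heated for 3 min across 48°C-58°C, pooled, and extracted in PBS containing 0.5% NP-40 at 4°C. The supernatant after 21,000xg for 90 min was taken as soluble protein and measured by TMTpro 16plex LC-MS/MS with channel sums equalised. Thermal stability is reported relative to control samples, with values from duplicates. Fold changes are given on a log2 scale.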
# UniProt Q8WXD2, sequence (Q8WXD2 whole entry, looked up): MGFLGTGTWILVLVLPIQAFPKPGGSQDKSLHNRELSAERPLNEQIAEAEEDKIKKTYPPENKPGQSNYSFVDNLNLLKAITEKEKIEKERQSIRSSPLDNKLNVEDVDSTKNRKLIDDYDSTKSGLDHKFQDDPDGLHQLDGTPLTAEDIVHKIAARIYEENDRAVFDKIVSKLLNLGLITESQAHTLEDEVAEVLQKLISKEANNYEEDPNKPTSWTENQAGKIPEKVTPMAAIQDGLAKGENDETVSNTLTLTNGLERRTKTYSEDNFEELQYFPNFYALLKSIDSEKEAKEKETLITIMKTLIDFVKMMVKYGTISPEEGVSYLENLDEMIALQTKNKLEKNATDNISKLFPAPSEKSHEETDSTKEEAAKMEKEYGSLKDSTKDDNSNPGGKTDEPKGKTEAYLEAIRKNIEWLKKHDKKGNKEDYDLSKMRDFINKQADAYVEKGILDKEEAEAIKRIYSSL
# UniProt Q5VTB9, sequence (Q5VTB9 whole entry, looked up): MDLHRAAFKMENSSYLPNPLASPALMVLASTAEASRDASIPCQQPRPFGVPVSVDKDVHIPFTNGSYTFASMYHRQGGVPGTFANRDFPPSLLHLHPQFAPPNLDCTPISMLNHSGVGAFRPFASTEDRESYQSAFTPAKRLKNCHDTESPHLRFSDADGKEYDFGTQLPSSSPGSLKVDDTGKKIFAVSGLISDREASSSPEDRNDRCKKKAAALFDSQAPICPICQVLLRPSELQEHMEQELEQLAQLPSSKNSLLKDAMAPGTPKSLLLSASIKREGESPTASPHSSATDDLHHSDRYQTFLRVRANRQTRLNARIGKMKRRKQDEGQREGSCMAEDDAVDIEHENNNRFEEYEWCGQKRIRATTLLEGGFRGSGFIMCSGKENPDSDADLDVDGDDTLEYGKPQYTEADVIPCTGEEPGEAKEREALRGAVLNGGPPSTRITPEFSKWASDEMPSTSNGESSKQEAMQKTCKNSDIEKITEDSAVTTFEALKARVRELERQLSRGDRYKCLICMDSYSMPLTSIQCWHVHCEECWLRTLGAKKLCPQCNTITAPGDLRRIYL
# UniProt Q9UKM9, sequence (Q9UKM9 whole entry, looked up): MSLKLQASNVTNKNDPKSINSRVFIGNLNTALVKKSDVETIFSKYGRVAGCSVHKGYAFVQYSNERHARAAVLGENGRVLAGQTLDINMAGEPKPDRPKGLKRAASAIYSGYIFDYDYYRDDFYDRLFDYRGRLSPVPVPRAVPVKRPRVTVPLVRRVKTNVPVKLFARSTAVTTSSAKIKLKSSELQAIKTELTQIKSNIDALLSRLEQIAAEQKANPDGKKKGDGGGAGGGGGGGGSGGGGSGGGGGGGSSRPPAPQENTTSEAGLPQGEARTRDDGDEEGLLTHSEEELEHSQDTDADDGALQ
# UniProt Q9H4P4, sequence (Q9H4P4 whole entry, looked up): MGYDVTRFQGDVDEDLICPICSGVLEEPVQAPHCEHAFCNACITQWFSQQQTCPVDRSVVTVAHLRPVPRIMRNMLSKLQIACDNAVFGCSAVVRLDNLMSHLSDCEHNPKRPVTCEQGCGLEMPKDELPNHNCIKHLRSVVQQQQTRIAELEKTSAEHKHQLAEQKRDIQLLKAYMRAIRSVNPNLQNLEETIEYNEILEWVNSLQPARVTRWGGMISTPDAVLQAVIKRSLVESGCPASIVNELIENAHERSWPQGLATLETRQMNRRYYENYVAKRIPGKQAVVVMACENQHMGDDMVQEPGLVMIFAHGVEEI
# UniProt Q86UA6, sequence (Q86UA6 whole entry, looked up): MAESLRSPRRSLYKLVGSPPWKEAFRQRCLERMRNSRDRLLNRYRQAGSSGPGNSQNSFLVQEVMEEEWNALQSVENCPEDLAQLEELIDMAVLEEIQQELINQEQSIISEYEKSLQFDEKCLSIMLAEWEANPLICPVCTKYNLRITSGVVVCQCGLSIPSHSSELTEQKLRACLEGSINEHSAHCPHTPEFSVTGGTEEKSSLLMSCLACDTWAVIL
# UniProt Q99961, sequence (Q99961 whole entry, looked up): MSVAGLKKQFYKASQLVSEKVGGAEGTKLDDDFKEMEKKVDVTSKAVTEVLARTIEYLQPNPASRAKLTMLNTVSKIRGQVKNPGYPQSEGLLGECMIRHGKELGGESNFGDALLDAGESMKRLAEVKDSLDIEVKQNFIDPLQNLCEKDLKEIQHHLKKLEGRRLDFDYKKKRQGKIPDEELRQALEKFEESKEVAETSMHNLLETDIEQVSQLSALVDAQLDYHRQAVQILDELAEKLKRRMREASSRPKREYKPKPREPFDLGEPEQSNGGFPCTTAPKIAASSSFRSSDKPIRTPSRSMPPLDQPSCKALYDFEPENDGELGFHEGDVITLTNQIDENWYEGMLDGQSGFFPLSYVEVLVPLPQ
# UniProt O43665, sequence (O43665 whole entry, looked up): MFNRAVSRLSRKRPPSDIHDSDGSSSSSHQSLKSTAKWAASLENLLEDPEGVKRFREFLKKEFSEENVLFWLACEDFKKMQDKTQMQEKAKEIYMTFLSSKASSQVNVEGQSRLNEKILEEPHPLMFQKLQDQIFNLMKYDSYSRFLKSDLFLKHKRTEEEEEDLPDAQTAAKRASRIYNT
# UniProt Q15418, sequence (Q15418 whole entry, looked up): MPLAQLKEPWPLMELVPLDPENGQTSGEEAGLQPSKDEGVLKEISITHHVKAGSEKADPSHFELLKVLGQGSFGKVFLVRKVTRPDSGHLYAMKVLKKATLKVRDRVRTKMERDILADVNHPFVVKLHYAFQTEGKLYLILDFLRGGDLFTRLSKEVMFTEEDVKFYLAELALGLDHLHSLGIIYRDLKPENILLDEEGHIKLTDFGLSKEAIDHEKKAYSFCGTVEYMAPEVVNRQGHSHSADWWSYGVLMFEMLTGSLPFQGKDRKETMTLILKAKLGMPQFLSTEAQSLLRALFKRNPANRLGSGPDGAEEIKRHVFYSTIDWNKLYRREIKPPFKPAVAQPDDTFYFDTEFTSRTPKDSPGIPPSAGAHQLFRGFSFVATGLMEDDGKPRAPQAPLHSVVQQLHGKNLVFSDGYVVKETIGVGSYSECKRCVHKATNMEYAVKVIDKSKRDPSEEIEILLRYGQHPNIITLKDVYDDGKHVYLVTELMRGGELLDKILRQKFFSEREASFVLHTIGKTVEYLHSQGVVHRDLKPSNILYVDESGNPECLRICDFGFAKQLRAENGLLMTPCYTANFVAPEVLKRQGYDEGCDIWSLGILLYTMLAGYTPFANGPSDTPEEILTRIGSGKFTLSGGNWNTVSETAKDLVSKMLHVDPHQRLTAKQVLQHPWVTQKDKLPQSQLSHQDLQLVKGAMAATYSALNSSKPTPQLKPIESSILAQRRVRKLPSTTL
# UniProt Q96IZ7, sequence (Q96IZ7 whole entry, looked up): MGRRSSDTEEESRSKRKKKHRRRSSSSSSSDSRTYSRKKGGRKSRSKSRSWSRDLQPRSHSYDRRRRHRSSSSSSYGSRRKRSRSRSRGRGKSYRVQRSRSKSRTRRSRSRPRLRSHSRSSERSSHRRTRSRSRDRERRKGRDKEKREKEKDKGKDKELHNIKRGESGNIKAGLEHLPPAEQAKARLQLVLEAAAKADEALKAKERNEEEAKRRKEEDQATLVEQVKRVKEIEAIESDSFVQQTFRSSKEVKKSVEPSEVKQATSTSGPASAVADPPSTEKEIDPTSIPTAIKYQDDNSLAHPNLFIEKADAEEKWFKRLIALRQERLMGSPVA
# UniProt P43003, sequence (P43003 whole entry, looked up): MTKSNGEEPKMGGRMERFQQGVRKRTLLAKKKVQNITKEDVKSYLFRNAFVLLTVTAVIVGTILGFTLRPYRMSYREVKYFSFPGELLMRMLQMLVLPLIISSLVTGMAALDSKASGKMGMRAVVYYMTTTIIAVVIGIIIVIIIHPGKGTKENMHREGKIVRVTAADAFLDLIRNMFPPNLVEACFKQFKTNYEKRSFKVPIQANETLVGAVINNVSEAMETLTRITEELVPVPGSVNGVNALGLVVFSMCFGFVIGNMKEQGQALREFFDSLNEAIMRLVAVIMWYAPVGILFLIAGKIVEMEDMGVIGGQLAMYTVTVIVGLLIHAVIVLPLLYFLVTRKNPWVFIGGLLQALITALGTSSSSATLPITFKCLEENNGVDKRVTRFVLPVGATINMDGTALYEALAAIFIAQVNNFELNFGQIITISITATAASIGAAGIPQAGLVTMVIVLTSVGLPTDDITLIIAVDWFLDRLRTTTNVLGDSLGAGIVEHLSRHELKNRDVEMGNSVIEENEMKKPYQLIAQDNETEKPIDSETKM
# UniProt O43818, sequence (O43818 whole entry, looked up): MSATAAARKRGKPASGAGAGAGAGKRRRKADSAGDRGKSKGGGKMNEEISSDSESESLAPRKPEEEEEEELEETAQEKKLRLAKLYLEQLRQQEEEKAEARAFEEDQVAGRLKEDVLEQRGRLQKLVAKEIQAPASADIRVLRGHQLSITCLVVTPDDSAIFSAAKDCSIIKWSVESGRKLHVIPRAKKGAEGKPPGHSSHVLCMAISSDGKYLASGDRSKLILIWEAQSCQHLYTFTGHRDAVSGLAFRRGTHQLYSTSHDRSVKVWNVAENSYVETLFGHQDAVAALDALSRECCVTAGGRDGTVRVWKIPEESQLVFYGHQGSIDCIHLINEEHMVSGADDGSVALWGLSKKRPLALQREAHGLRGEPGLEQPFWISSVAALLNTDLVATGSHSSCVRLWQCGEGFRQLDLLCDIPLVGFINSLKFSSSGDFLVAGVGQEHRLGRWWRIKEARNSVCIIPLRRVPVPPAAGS
# UniProt Q8IZV5, sequence (Q8IZV5 whole entry, looked up): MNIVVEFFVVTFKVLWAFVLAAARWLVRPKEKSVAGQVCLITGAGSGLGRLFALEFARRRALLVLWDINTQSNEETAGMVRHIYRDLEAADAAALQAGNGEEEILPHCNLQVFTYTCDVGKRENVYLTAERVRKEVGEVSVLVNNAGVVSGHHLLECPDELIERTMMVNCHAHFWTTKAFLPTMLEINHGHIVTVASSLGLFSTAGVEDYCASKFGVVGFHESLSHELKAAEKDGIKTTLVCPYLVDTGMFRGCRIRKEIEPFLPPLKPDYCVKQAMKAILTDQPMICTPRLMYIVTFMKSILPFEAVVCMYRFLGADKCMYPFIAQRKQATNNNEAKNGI
row,Target,log2 fold change
1,RPS3 (UniProt P23396),0.055
2,RNF167 (UniProt Q9H6Y7),-0.025
3,SEC24A (UniProt O95486),-0.022
4,RSRC1 (UniProt Q96IZ7),-0.002
5,RB1CC1 (UniProt Q8TDY2),0.198
6,RBM39 (UniProt Q14498),0.015
7,RCC1 isoform 2 (UniProt P18754),-0.175
8,RPS6KA3 (UniProt P51812),-0.044
9,RDH10 (UniProt Q8IZV5),0.113
10,RNF220 (UniProt Q5VTB9),0.004
11,RAP2C (UniProt Q9Y3L5),0
12,RAD51 (UniProt Q06609),-0.006
13,RRP9 (UniProt O43818),0.036
14,SEH1L isoform 1 (UniProt Q96EE3),-0.003
15,RAPGEF4 (UniProt Q8WZA2),-0.038
16,RIOK2 (UniProt Q9BVS4),0.034
17,SHROOM2 (UniProt Q13796),0.105
18,RPS25 (UniProt P62851),0.046
19,SCYL3 isoform 2 (UniProt Q8IZE3),-0.014
20,SACM1L (UniProt Q9NTJ5),0

row,Target,log2 fold change
1,ROCK2 (UniProt O75116),-0.026
2,RBIS (UniProt Q8N0T1),0.035
3,RALY (UniProt Q9UKM9),0.102
4,SAFB2 (UniProt K7EQU4),-0.338
5,RNF2 (UniProt Q99496),0.067
6,REL (UniProt Q04864),0.058
7,RPS6KA1 isoform 2 (UniProt Q15418),-0.059
8,SLC1A3 (UniProt P43003),-0.031
9,RPAIN isoform 8 (UniProt Q86UA6),0.026
10,RAB9A (UniProt P51151),0.024
11,RELA (UniProt Q04206),-0.013
12,RPS5 (UniProt P46782),0.049
13,RNF41 (UniProt Q9H4P4),0.039
14,RETSAT (UniProt Q6NUM9),0.028
15,SAMSN1 isoform 3 (UniProt Q9NSI8),-0.028
16,SH3GL1 (UniProt Q99961),-0.073
17,RGS10 (UniProt O43665),0.014
18,SCG3 (UniProt Q8WXD2),0.131
19,SAAL1 (UniProt Q96ER3),-0.054
